Experimental data reported in PubChem BioAssay.
Activity calls are given as the source filed them.

Key:
[1] = compound effects on lung adenocarcinoma cell viability – A549, calcein-AM fluorescence, 48 h, basal, profiling panel (AID 1162); settings: higher = more signal
[2] = compound effects on differentiated 3T3-L1 adipocyte viability – cell-based, 3T3-L1 adipocytes, calcein-AM fluorescence, 48 h, basal, profiling panel (AID 1163); settings: 3T3-L1 adipocytes viability, higher = more signal
[3] = compound effects on hepatocellular carcinoma cell viability – HepG2, calcein-AM fluorescence, 48 h, basal, profiling panel (AID 1164); settings: higher = more signal
[4] = compound effects on multiple myeloma cell viability – MM1S, calcein-AM fluorescence, 48 h, basal, profiling panel (AID 1165); settings: higher = more signal;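 further: viability of MM1S multiple myeloma cells under basal unstimulated conditions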
[5] = calcein-AM signal in unstimulated myeloma cells – cell-based, calcein-AM fluorescence, 48 h, PK04 Diversity Set, profiling panel (AID 1166); settings: RPMI8226 myeloma viability, higher = more signal;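 further: cells grown under basal conditions without added stimulus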
[6] = JC-1 mitochondrial signal, unstimulated HepG2 cells – cell-based, JC-1 fluorescence, 24 h, 100 nL compound, profiling panel (AID 1167); settings: HepG2 mitochondrial potential, higher = more signal
[7] = JC-1 mitochondrial signal, unstimulated adipocytes – cell-based, JC-1 fluorescence, 3T3-L1 adipocytes, 24 h, 100 nL compound, profiling panel (AID 1168); settings: JC-1 mitochondrial fluorescence, higher = more signal, called active from +8 up or from −8 down
[8] = JC-1 mitochondrial signal, unstimulated myeloma cells – cell-based, JC-1 fluorescence, RPMI8226, 24 h, 100 nL compound, profiling panel (AID 1169); settings: JC-1 mitochondrial potential fluorescence, higher = more signal
[9] = JC-1 mitochondrial signal, unstimulated MM1S myeloma – cell-based, JC-1 fluorescence, 24 h, 100 nL compound, profiling panel (AID 1170); settings: MM1S mitochondrial potential, higher = more signal
[10] = resazurin metabolic signal in A549 cells – cell-based, resazurin fluorescence, 24 h, PK04 Diversity Set, profiling panel (AID 1171); settings: A549 viability, higher = more signal, called active from +8 up or from −8 down
Further: test concentration not given here.

SMILES | z-score [1] | z-score [2] | z-score [3] | z-score [4] | z-score [5] | z-score [6] | z-score [7] | z-score [8] | z-score [9] | z-score [10]
C[N+](C)(C)CCCC[C@@H]1NC(=O)[C@H]2C[C@@H](C(=O)NCCCCCNC(=O)CS)[C@@H](c3cccc(OCCO)c3)N2C1=O | 0.316 | 0.571 | -0.953 | -0.631 | 0.37 | 1.09 | 0.127 (inactive) | 0.812 | 0.415 | -0.219 (inactive)
CC(C)=CCCC(C)=CC(O)C1C=CC2C(=O)NC(=O)C2N1Nc1ccc(Cl)cc1Cl (stereo not given) | -0.483 | -0.0042 | -1.62 | -3.76 | -4.11 | -3.49 | -0.947 (inactive) | -0.238 | -0.506 | -0.577 (inactive)
Cc1ccc(C(C)CC(O)C2C=CC3C(=O)N(C)C(=O)C3N2Nc2ccccc2)o1 (stereo not given) | -0.428 | -1.01 | 0.345 | -0.144 | 0.0166 | -1.35 | -0.592 (inactive) | 0.347 | -0.249 | -0.18 (inactive)
CCCC#C[Si](O[C@H](CC)c1cn(Cc2ccccc2)nn1)(C(C)C)C(C)C | -0.164 | -0.782 | 0.709 | -0.588 | -0.439 | 0.0193 | -0.497 (inactive) | 0.973 | -1.16 | -0.406 (inactive)
CCN(CC)c1ccc(N2CC=CC34O[C@@H]5C=CCCOC(=O)C5[C@H]3C(=O)N(C(C)CO)[C@@H]4C2=O)cc1 (stereo not given in full) | -0.0735 | -0.456 | 0.316 | 0.241 | 0.333 | 0.408 | 0.0389 (inactive) | -0.487 | 0.0276 | 0.586 (inactive)
CC(C)NC(=O)[C@@]1(c2ccc([N+](=O)[O-])cc2)CC(=O)N(CC23CC4CC(CC(C4)C2)C3)[C@@H]1c1ccc(CO)cc1 | -1.34 | 0.999 | -1.72 | -2.06 | -3.8 | -1.38 | -0.959 (inactive) | -0.6 | -0.24 | -2.03 (inactive)
COc1ccc(C(O)C2C=CC3C(=O)N(c4ccccc4)C(=O)C3N2Nc2ccc([N+](=O)[O-])cc2)c2ccccc12 (stereo not given) | -0.826 | -1.07 | -0.39 | -0.517 | -0.54 | -2.27 | -1.08 (inactive) | -0.344 | -1.32 | 0.604 (inactive)
CC(C)c1nc2cc(Br)ccc2c(=O)o1 | -0.374 | 0.124 | -1.32 | 0.345 | -0.262 | -0.0593 | 0.316 (inactive) | 0.593 | -0.259 | 0.0924 (inactive)
COCCOC(=O)N1C(=O)[C@@]2(c3cc(C#CCC(C(=O)OC)C(=O)OC)ccc31)[C@H](C(=O)Nc1nc3ccccc3s1)[C@H]1C(=O)O[C@H](c3ccccc3)[C@H](c3ccccc3)N1[C@@H]2c1ccc(O)cc1 | -0.857 | 0.401 | -0.277 | 0.0422 | -0.23 | -2.45 | -2.24 (inactive) | 0.467 | 0.258 | 0.677 (inactive)
NCCCCCCNC(=O)[C@@H]1C[C@@H]2C(=O)N3CCC[C@H]3C(=O)N2[C@@H]1c1cccc(OCCO)c1 | 0.108 | 1.18 | -0.12 | 0.597 | 0.313 | 0.127 | 0.391 (inactive) | -0.675 | 0.468 | 0.999 (inactive)
CC(C)C[C@H]1NC(=O)C([C@@H](C)OCc2ccccc2)NC(=O)[C@@]23C(=O)N[C@@H](Cc4ccccc4)C2[C@H](C)[C@@]2(C)O[C@H]2C3/C=C/C/C=C\CNC1=O (stereo not given in full) | -0.469 | 1.9 | -0.3 | -0.936 | -1.53 | 0.169 | 0.679 (inactive) | -0.872 | 0.277 | 0.154 (inactive)
C=C(COC)C(=O)CC[C@H](OC(=O)c1cccnc1)c1ccc(OCCO)cc1 | 0.369 | 0.0993 | 0.143 | -1.93 | -0.418 | -1.02 | -0.351 (inactive) | 0.878 | -0.0164 | -0.552 (inactive)
O=C1C[C@@](C(=O)NCc2ccccc2)(c2ccc([N+](=O)[O-])cc2)[C@@H](c2ccc(CO)cc2)N1C1CCCCC1 | 0.691 | 1.34 | 2.22 | 0.406 | 0.956 | 2.33 | 1.58 (inactive) | -0.343 | 0.242 | -0.685 (inactive)
C=C(COC)C(=O)CC[C@@H](OC(C)=O)c1ccccc1OCCO | 0.177 | 1.37 | -0.601 | -3.28 | -1.75 | 0.143 | -0.22 (inactive) | -0.557 | -1.82 | 0.837 (inactive)
CCCCC(O)C1C=CC2C(=O)N(c3ccccc3)C(=O)C2N1Nc1ccc([N+](=O)[O-])cc1 (stereo not given) | 0.286 | -0.229 | 0.0784 | -0.72 | -0.438 | -0.573 | -1.08 (inactive) | -0.147 | -0.745 | 0.113 (inactive)
CC(C)C[C@@H]1NC(=O)[C@@H]2C[C@H](C(=O)NCCCCCCNC(=O)CS)[C@H](c3cccc(OCCO)c3)N2C1=O | 0.028 | -0.0252 | 0.134 | -0.505 | -0.587 | -0.946 | -0.185 (inactive) | -0.217 | -0.165 | 0.457 (inactive)
COc1ccc([Si](C)(C)[C@H]2[C@H](CC(=O)N3Cc4ccccc4C[C@H]3CO)O[C@@]3(C(=O)N(C)c4ccccc43)[C@@H]2C)cc1 | -0.962 | 1.43 | -1.42 | -2.67 | -4.05 | -0.592 | -0.0846 (inactive) | -1.1 | -0.748 | -0.299 (inactive)
